Active and inactive are the calls of the source. The call rests on the fitted dose curve.
Details: Ebola virus entry cell assay, ratio channel

| Structure (SMILES) | outcome | AC50 |
| --- | --- | --- |
| O=c1[nH]cnc2c1ncn2[C@H]1CC[C@@H](CO)O1 | inactive |  |
| CC(C)n1c(/C=C/[C@@H](O)C[C@@H](O)CC(=O)O)c(-c2ccc(F)cc2)c2ccccc21 | inactive |  |
| COC(=O)C1=C(C)NC(C)=C(C(=O)OCC(C)C)C1c1ccccc1[N+](=O)[O-] (centres undefined) | inactive |  |
| Cc1ccccc1C(=O)Nc1ccc(C(=O)N2CCCC(O)c3cc(Cl)ccc32)c(C)c1 (centres undefined) | inactive |  |
| COC(=O)N[C@H](C(=O)N[C@@H](Cc1ccccc1)[C@@H](O)CN(Cc1ccc(-c2ccccn2)cc1)NC(=O)[C@@H](NC(=O)OC)C(C)(C)C)C(C)(C)C | inactive |  |
| O=C(O)c1cn(C2CC2)c2cc(N3CCNCC3)c(F)cc2c1=O | inactive |  |
| CC(C)c1c(C(=O)Nc2ccccc2)c(-c2ccccc2)c(-c2ccc(F)cc2)n1CC[C@@H](O)C[C@@H](O)CC(=O)O | inactive |  |
| CN(C)CCC=C1c2ccccc2CCc2ccccc21 |  | 11.2 µM (active) |
| NNCCc1ccccc1 | inactive |  |
| CCOC(=O)[C@H](CCc1ccccc1)N[C@@H](C)C(=O)N1[C@H](C(=O)O)C[C@@H]2CCC[C@@H]21 | inactive |  |
| NCCC(O)(P(=O)(O)O)P(=O)(O)O | inactive |  |
| Cn1cc[nH]c1=S | inactive |  |
| NC(=O)C(c1ccccc1)(c1ccccc1)[C@@H]1CCN(CCc2ccc3c(c2)CCO3)C1 | inactive |  |
| N=c1nc(N2CCCCC2)cc(N)n1O | inactive |  |
| COc1ccc(Cl)cc1C(=O)NCCc1ccc(S(=O)(=O)NC(=O)NC2CCCCC2)cc1 | inactive |  |
| CC1=C(C(=O)O)N2C(=O)[C@@H](NC(=O)[C@H](N)c3ccc(O)cc3)[C@H]2SC1 | inactive |  |
| Cc1ccsc1C(=CCCN1CCC[C@@H](C(=O)O)C1)c1sccc1C | inactive |  |
| C[n+]1ccccc1/C=N/O | inactive |  |
| COc1ccccc1OCCNCC(O)COc1cccc2[nH]c3ccccc3c12 (centres undefined) |  | 10 µM (active) |
| CN(C)c1cc(NC(=O)CNC(C)(C)C)c(O)c2c1C[C@@H]1C[C@H]3[C@H](N(C)C)C(=O)C(C(N)=O)=C(O)[C@@]3(O)C(=O)C1=C2O | inactive |  |

| Structure (SMILES) | outcome | AC50 |
| --- | --- | --- |
| COc1cc(C(=O)NCc2ccc(OCCN(C)C)cc2)cc(OC)c1OC | inactive |  |
| Nc1[nH]c(=O)ncc1F | inactive |  |
| COc1cc2c(cc1OC)[C@@H]1CC(=O)[C@@H](CC(C)C)CN1CC2 | inactive |  |
| CCC(=O)C(CC(C)N(C)C)(c1ccccc1)c1ccccc1 (centres undefined) |  | 15.8 µM (active) |
| OCCN(CCO)c1nc(N2CCCCC2)c2nc(N(CCO)CCO)nc(N3CCCCC3)c2n1 | inactive |  |
| CCN1CCN(C(=O)N[C@@H](C(=O)N[C@@H]2C(=O)N3C(C(=O)O)=C(CSc4nnnn4C)CS[C@H]23)c2ccc(O)cc2)C(=O)C1=O | inactive |  |
| CC(C)(C#N)c1cc(Cn2cncn2)cc(C(C)(C)C#N)c1 | inactive |  |
| CS(=O)(=O)OCCCCOS(C)(=O)=O | inactive |  |
| Cc1onc(-c2c(Cl)cccc2Cl)c1C(=O)N[C@@H]1C(=O)N2[C@@H]1SC(C)(C)[C@@H]2C(=O)O | inactive |  |
| O=C(NCCN1CCOCC1)c1ccc(Cl)cc1 | inactive |  |
| CN(C)[C@@H]1C(=O)C(C(N)=O)=C(O)[C@@]2(O)C(=O)C3=C(O)c4c(O)ccc(Cl)c4[C@@H](O)[C@H]3C[C@@H]12 | inactive |  |
| CC1=C(C(=O)O)N2C(=O)[C@@H](NC(=O)[C@H](N)c3ccccc3)[C@H]2SC1 | inactive |  |
| O=C(C1CCCCC1)N1CC(=O)N2CCc3ccccc3C2C1 (centres undefined) | inactive |  |
| COC(=O)C1=C(C)NC(C)=C(C(=O)OC(C)C)C1c1cccc2nonc12 (centres undefined) | inactive |  |
| CCn1cc(C(=O)O)c(=O)c2cc(F)c(N3CCNCC3)cc21 | inactive |  |
| CC(C(=O)O)c1cccc(C(=O)c2ccccc2)c1 (centres undefined) | inactive |  |
| CN(C)CC/C=C1\c2ccccc2COc2ccccc21 |  | 25.1 µM (active) |
| CC1(C)O[C@@H]2[C@@H](CO[C@@]3(COS(N)(=O)=O)OC(C)(C)O[C@@H]23)O1 | inactive |  |
| CC(C)(O)c1ccccc1CC[C@@H](SCC1(CC(=O)O)CC1)c1cccc(/C=C/c2ccc3ccc(Cl)cc3n2)c1 | inactive |  |

— PubChem BioAssay (NCATS)
